Among the data in PubChem BioAssay (NCATS) are Potency values, retold here.

SMILES strings stand for the structures. Inconclusive results are not listed. A call without a number means that no potency is given here. Activity calls are given as the source filed them. Calls follow the shape of the full dose curve.

This assay in a line: Validation screen for inhibitors of Lassa infection (AID 463096). As to conditions: Lassa virus infection, cell-based; series mostly up to 46.1 µM.
Consider `CN(C)c1nc(N(C)C)nc(N(C)C)n1`, for which the Potency result is “inactive”.
With `CN(C)CC[C@@H](c1ccc(Br)cc1)c1ccccn1` the entry was “inactive”.
Consider `Cc1ccccc1N1C(=O)c2cc(S(N)(=O)=O)c(Cl)cc2NC1C` (stereo unspecified), for which the Potency entry is “inactive”.
For `O=C1CCC(N2C(=O)c3ccccc3C2=O)C(=O)N1` (stereo unspecified) the value was “inactive”; for `O=C1NC(=O)C(c2ccccc2)(c2ccccc2)N1`, “inactive”.
For `COCCCC/C(=N\OCCN)c1ccc(C(F)(F)F)cc1` the value was “inactive”; for `O=C(CCCN1CCC(O)(c2ccc(Cl)cc2)CC1)c1ccc(F)cc1`, “inactive”.
With `Cc1cnc(C(=O)NCCc2ccc(S(=O)(=O)NC(=O)NC3CCCCC3)cc2)cn1` the entry was “inactive”; with `O=c1n(CCCN2CCN(c3cccc(Cl)c3)CC2)nc2ccccn12`, “inactive”; with `COc1cc2nc(N3CCN(C(=O)C4CCCO4)CC3)nc(N)c2cc1OC` (stereo unspecified), “inactive”.
`Cn1cnc([N+](=O)[O-])c1Sc1ncnc2nc[nH]c12`: the Potency entry is “inactive”.
For `N[C@@H]1CONC1=O` the value was “inactive”.
With `NS(=O)(=O)c1cc2c(cc1Cl)NC=NS2(=O)=O` the entry was “inactive”; with `COC(=O)Nc1nc2ccc(C(=O)c3cccs3)cc2[nH]1`, “inactive”; with `COc1ccccc1OCC(O)CN1CCN(CC(=O)Nc2c(C)cccc2C)CC1` (stereo unspecified), “inactive”.
For `CC(CN1c2ccccc2Sc2ccccc21)N(C)C` (stereo unspecified) the value was “inactive”.
On to `CCC1(c2ccccc2)C(=O)NCNC1=O`, for which the Potency result was “inactive”.
With `Nc1nnc(-c2cccc(Cl)c2Cl)c(N)n1` the entry was “inactive”.
With `CCCNC(=O)NS(=O)(=O)c1ccc(Cl)cc1` the entry was “inactive”; with `CN/C(=C\[N+](=O)[O-])NCCSCc1ccc(CN(C)C)o1`, “inactive”; with `CC(=O)N[C@@H](CS)C(=O)O`, “inactive”.
